High-throughput results: PubChem, National Center for Advancing Translational Sciences (NCATS)
JMJD2A Tudor inh: qHTS Assay for Inhibitors of JMJD2A-Tudor Domain; actives 4.4% (n = 390,000); AlphaScreen JMJD2A-Tudor / H3K4me3 peptide binding; Potency, µM (titrated, usually from 114 µM), most hits filed as inhibitors; note: nearly all actives have a fitted effect of over 50% in size
HP1b binding inh: HTS for Inhibitors of HP1-beta Chromodomain Interactions with Methylated Histone Tails; AlphaScreen HP1-beta / biotin-H3K9me3 peptide binding; Chromobox protein homolog 1 (Homo sapiens), P83916; AID 540317, 2011; Potency, µM (highest dose often 114 µM), hits mostly inhibitors; actives 0.56% (n = 390,000); note: nearly all actives have a fitted effect of over 70% in size
Target sequence (P83916 whole entry, looked up): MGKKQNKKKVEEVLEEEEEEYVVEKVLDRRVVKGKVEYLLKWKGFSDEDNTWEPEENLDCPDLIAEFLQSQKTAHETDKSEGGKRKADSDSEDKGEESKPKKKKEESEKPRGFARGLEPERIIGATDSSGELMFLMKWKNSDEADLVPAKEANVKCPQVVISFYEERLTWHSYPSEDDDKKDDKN
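Compound inhibition of the preformed complex between 50 nM HP1-beta and 50 nM biotinylated H3K9me3 peptide was read by AlphaScreen. Buffer was PBS pH 7.4 with 0.01% Tween-20. Incubations ran 30 min at room temperature, with 10 ug/mL donor/acceptor beads.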
L3MBTL1 block: qHTS Assay for the Inhibitors of L3MBTL1. Lethal(3)malignant brain tumor-like protein 1 (Homo sapiens), Q9Y468. AlphaScreen L3MBTL1–H3K9me1 peptide binding. Potency, µM (doses to about 57.1 µM), usual class: inhibitors. actives 0.66% (n = 230,000); note: nearly all actives have a fitted effect of over 60% in size
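L3MBTL1 50 nM + b-AHA-H3(1-15)K9me1 75 nM, 30 min RT; compound added, 30 min RT; streptavidin donor/Ni-chelate acceptor beads 10 ug/mL each final, 30 min RT dark; AlphaScreen read.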
BAZ2B block: qHTS Assay for Inhibitors of BAZ2B. AID 504333, 2011. AlphaScreen BAZ2B-H3K14Ac peptide displacement. actives 4.4% (n = 360,000). Potency, µM (doses to about 114 µM), hits mostly inhibitors. Bromodomain adjacent to zinc finger domain protein 2B (Homo sapiens), Q9UIF8; note: nearly all actives have a fitted effect of over 60% in size
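Inhibition is scored as reduced AlphaScreen emission. The BAZ2B/b-H3(5-23)K14Ac complex (50 nM each) in PBS pH 7.4, 0.01% Tween-20 meets compound (up to 110 uM) for 30 min at RT before bead addition.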
PI5P4Ka inh: qHTS for Inhibitors of phosphatidylinositol 5-phosphate 4-kinase (PI5P4K) | Phosphatidylinositol 5-phosphate 4-kinase type-2 alpha (Homo sapiens), P48426 | PI5P4Kalpha enzyme, ADP-Glo luminescence, 60 min; hits give low values | actives 1.2% (n = 330,000) | max response, %; active = max response of -50% or lower; inconclusive = between -30% and -50%; inactive = -30% or higher; note: value at the top dose of about 77 µM
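Compounds were pin-transferred onto PI5P4Kalpha and substrate in HEPES pH 7.4 buffer with EGTA, CHAPS and 5% DMSO. ATP (5 microM final) started the reaction, which ran 60 minutes at room temperature before ADP-Glo detection.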
G9a block: qHTS Assay for Inhibitors of Histone Lysine Methyltransferase G9a | actives 8.8% (n = 350,000) | G9a H3K9 monomethylation, AlphaScreen, 2 h | Potency, µM (series often up to 102 µM), usual class: inhibitors | AID 504332, 2011; note: nearly all actives have a fitted effect of over 75% in size
Target sequence (Q96KQ7 913-1193 limits assumed): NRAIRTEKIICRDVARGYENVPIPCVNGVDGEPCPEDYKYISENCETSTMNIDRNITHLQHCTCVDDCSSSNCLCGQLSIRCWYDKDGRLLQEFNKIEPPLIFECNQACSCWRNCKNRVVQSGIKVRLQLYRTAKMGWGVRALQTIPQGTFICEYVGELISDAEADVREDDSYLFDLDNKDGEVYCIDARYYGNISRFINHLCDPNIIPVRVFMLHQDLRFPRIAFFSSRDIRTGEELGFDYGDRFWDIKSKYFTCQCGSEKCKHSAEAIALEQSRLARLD
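Step 1: enzyme (final 20 nM) with compound, 15 min RT. Step 2: substrate peptide 500 nM and SAM 20 uM, 2 h RT. Step 3: anti-H3K9me1 antibody and AlphaScreen beads, 10 min, then plate read.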
A number is an active result; – = inactive; ? = inconclusive; · = no result shown; [ ] = dose if it differs, or a comment. Sampled rows, rich in hits. Any-hit rate of the full collection: about 11%. Unless noted, calls come from the whole dose curve; as a rule, active = well fitted inhibition curve with a large enough effect; inconclusive = small, poorly fitted or top-dose-only effect; inactive = no such curve, though single readings can be large or run the other way.

SMILES	JMJD2A Tudor inh	HP1b binding inh	L3MBTL1 block	BAZ2B block	PI5P4Ka inh	G9a block
COc1ccccc1C(=O)NC(=S)Nc1cccc2cc(O)ccc12	?	–	·	·	–	·
CCc1ccc(N=C2NC(=O)/C(=C/c3ccc(OCC(=O)O)cc3)S2)cc1	?	–	–	50µM	?	50µM
CC1=NNC(=O)/C1=C\c1cn(-c2ccccc2)nc1-c1cccs1	?	–	–	?	–	10µM
Fc1ccc(Sc2ccccc2CNC2=NCCN2)cc1	–	–	–	–	–	6.3µM
CC(Sc1nnnn1C)C(=O)Nc1ccc(Oc2ccccc2)cc1 (configuration not stated)	–	–	–	–	–	–
c1ccc(COc2cccc(CN3CCCCC3)c2)cc1	25µM	?	–	?	–	35µM
CCC[N+](CC#CCO)(CC#Cc1ccccc1)CCC	–	–	–	–	–	–
Cc1cccc(N2CCN(S(=O)(=O)c3cc(Cl)ccc3Cl)CC2)c1C	–	–	·	–	·	–
CCc1ccccc1S(=O)(=O)Cc1ccc(C(=O)N2CCN(c3ccccn3)CC2)o1	–	–	·	–	–	79.4µM
COC(=O)N/N=C/c1sc(N2CCCCC2)nc1-c1cccs1	?	–	–	?	–	50µM
COc1ccc(C2N(c3cc(C)on3)C(=O)C3CCCN32)cc1OC (configuration not stated)	20µM	–	–	?	·	?
Cc1csc(=Nc2cccnc2)n1CC1CCCCC1	–	–	–	44.7µM	–	?
CC(C)CCNC(=O)c1cc(Sc2ccc(F)cc2F)nc2ccccc12	–	–	·	–	·	–
Cc1ccc2c(c1)c1c(c(=O)n(Cc3ccccc3)c(=O)n1Cc1cccc(C(F)(F)F)c1)n2C	–	–	·	–	·	–
Cc1cc(NC(=O)CSc2nnc(C3COc4ccccc4O3)o2)no1 (configuration not stated)	–	–	–	50µM	–	?
COc1cc(OC)c(NC(=O)c2noc3c2CSc2ccccc2-3)cc1Cl	–	–	·	–	·	1.6µM
COc1ccc(CNC(=O)C(C)n2c(=O)cc(C)c3c(C)nn(-c4ccccc4)c32)cc1 (configuration not stated)	–	?	·	–	·	–
CCC(Sc1ncnc2sc3c(c12)CCCC3)C(=O)OCC(C)C (configuration not stated)	–	–	·	–	·	–
Cc1cccc(C(=O)Nc2ccc(OCc3cc(=O)n4ccsc4n3)cc2)c1	–	–	·	–	·	–
CCc1ccc(/C=C/C(=O)C2C(=O)c3ccccc3C2=O)cc1	–	–	–	–	·	?
Cc1ccc(C(=O)N/C(=C/c2ccco2)C(=O)NCCCn2ccnc2)cc1	–	–	?	32µM	–	?
O=C(O)Cc1nc2nc3c(c(=O)n2[nH]1)CCCC3	10µM	–	–	–	·	?
Cc1cccc(N2CCN(C(=O)Cc3cn(C)c4ccccc34)CC2)c1C	18µM	?	·	?	–	50µM
Cc1ccc(C)c(N2CCN(C(=O)Cn3cnc4onc(-c5ccc(F)cc5)c4c3=O)CC2)c1	–	–	·	–	·	–
CCN1C(=O)/C(=C\c2ccncc2)SC1=Nc1ccc(C)c(C)c1	50µM	?	–	32µM	–	?
SMILES	JMJD2A Tudor inh	HP1b binding inh	L3MBTL1 block	BAZ2B block	PI5P4Ka inh	G9a block
Cc1cc(Cl)ccc1NC(=O)c1cccc(NC(=O)N2CCSc3ncccc32)c1	–	–	·	–	·	?
C/C=C\C=C/C(=O)Nc1cccc(C2=NOC3(C2)C[C@H](C(N)=O)N(C(=O)Cc2ccc([N+](=O)[O-])cc2)C3)c1 (some centres not stated)	79.4µM	?	·	–	-57.2	?
COc1ccc(NC(=S)NCCCN2CCCC2)cc1Cl	–	–	·	?	–	17.8µM
O=C(NCC(c1cccnc1)N1CCOCC1)C(=O)Nc1ccc(Cl)cc1 (configuration not stated)	–	–	·	–	·	–
C=CCn1c(-c2cccn(Cc3ccc(Cl)cc3)c2=O)n[nH]c1=S	10µM	–	–	–	·	4.47µM
O=Cc1ccc2cccnc2n1	?	–	·	–	–	40µM
COc1ccc2c(c1)c1c(c(=O)n(Cc3ccccc3)c(=O)n1Cc1ccc(C)cc1)n2C	–	–	·	–	·	–
O=[N+]([O-])c1ccc(C2Nc3cccc4cccc(c34)N2)cc1	?	?	–	44.7µM	–	28.2µM
COc1ccc(C(C)=O)cc1Cn1nnc(-c2ccccc2Br)n1	–	–	·	56µM	–	–
CCOC(=O)c1ccc(NC(=S)N(CCCN2CCCCCC2)Cc2ccco2)cc1	?	–	–	–	–	?
Cc1ccc(-c2nnc(SCC(=O)NC3CCCC3)nc2-c2ccc(C)cc2)cc1	–	–	·	–	·	–
CN(CCCNC(=O)c1ccc(N2CCCC2=O)cc1)c1ccccc1	?	–	–[11.4 µM]	–	–	10µM
Nc1ccc(C(=O)N2CCCC2)cc1	–	–	–	–	–	–
Cc1ccc(C(=O)Nc2cccnc2)cc1[N+](=O)[O-]	–	–	·	–	–	?
CC1(C)CC(=O)c2sc(NC(=O)c3ccccc3)nc2C1	·	·	–	–	·	·
CN(C)CCCN1c2ccccc2Sc2ccc(C(F)(F)F)cc21	?	–	–	31.6µM	–	–
O=C1c2ccccc2NC(c2ccc([N+](=O)[O-])cc2)N1O (configuration not stated)	–	–	–	–	–	56µM
Cc1cc(C(=O)NNC(=O)c2cccc([N+](=O)[O-])c2)n[nH]1	–	–	–	–	–	?
COc1ccc(CN2CCNC(=O)C2CC(=O)NC2CCCCCCC2)cc1OC (configuration not stated)	–	–	·	–	–	–
CCOc1ccccc1-c1nnc(SCC(=O)NC2CC3CCC2C3)n1CC (configuration not stated)	–	–	–	–	–	45µM
CCOc1ccccc1C(O)C1=CC(=O)c2ccccc2C1=O (configuration not stated)	25µM	–	·	·	?	·
S=c1[nH]nc(-c2cccnc2)n1/N=C/c1ccc(Br)s1	5.6µM	–	–	–	–	?
